A selection: hits, their analogues and other compounds. The true share with any hit is near 6.7%.
Pf Dd2 inh – P. falciparum Dd2 growth inhibition. SYBR Green, 72 h; stronger effect = lower value. activity change, % at 10 µM. 94,000 tested, 2.3% active; in the data active = activity change below about -80%; inconclusive = no clear call, values can overlap the other calls
C diff HTS – C. difficile growth inhibition. Clostridium difficile clinical isolate growth, OD600, 24 h; stronger effect = lower value. growth activity, negative = inhibition, % at 16 µg/mL (by protocol). 86,000 tested, 0.25% active. AID 1259249;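 active = mean growth activity at or below -80% and every replicate also at or below -80%; inconclusive = mean at or below -80% but some replicate above -80%; inactive = mean growth activity above -80%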
T cruzi growth-1 – T. cruzi proliferation inhibition; T. cruzi beta-gal in NIH3T3, GalScreen luminescence, 90 h; inhibition, % at 8.34 µM; 77,000 tested, 5.9% active; AID 624255;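 active = mean inhibition above about 93%, with at least 55% of replicates each passing it, limit read from the data, passing the limit was not always enough; inconclusive = only one of those two conditions holds; inactive = neither condition holds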
T cruzi growth-2 – blocks T. cruzi growth in NIH3T3 host cells; AID 651739; T. cruzi beta-gal in NIH3T3, GalScreen luminescence, 90 h; shares compounds with T cruzi growth-1; inhibition, % at 8.35 µM; 5,600 tested, 72% active;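 active = mean replicate inhibition above about 95% and at least 55% of replicates individually reaching it, limit read from the data; inconclusive = only one of the two criteria is met; inactive = neither criterion is met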
T cruzi growth-3 – inhibitors of T. cruzi proliferation. shares compounds with T cruzi growth-1. T. cruzi beta-gal in NIH3T3, GalScreen luminescence, 90 h. inhibition, % at 2.09 µM. 5,600 tested, 21% active;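 active = mean inhibition above about 95%, with at least 55% of replicates also reaching it, limit read from the data; inconclusive = meets just one of the two conditions; inactive = meets neither condition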
3T3 cytotox – kills mouse NIH/3T3 fibroblasts. shares compounds with T cruzi growth-1. NIH/3T3 viability, CellTiter-Glo ATP luminescence, 90 h. cytotoxicity (signal decrease), % at 8.35 µM. 5,600 tested, 14% active;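 active = mean signal decrease across replicates above about 35% based on untreated-well scatter, with enough replicates individually passing, limit read from the data; inconclusive = no rule stated though some were filed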
NIH3T3 tox 2 – NIH/3T3 (mouse) viability loss; AID 651744; NIH/3T3 viability, CellTiter-Glo ATP luminescence, 90 h; inhibition, % at 24.9 µM; 5,600 tested, 56% active; shares compounds with T cruzi growth-1;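 active = mean loss of cell viability signal at or above a set limit, and enough replicates individually reaching it; inconclusive = meets only the mean limit or only the replicate share; inactive = meets neither condition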
Hits are given with their value; - = inactive; ? = inconclusive; . = no result given; ! = a repeat was not active.

SMILES	Pf Dd2 inh	C diff HTS	T cruzi growth-1	T cruzi growth-2	T cruzi growth-3	3T3 cytotox	NIH3T3 tox 2
COc1cccc(NC(=O)C[C@H]2CC[C@@H]3[C@H](COc4ccc(NC(=O)C5CCOCC5)cc4C(=O)N3C)O2)c1	-	-	-	.	.	.	.
CCNC(=O)C[C@@H]1CC[C@@H]2[C@H](COC[C@H](O)CN2Cc2ccncc2)O1	.	-	-	.	.	.	.
CC(C)NC(=O)N(C)C[C@H]1OCCCC[C@H](C)Oc2ccc(NC(=O)Nc3ccccc3)cc2C(=O)N([C@H](C)CO)C[C@@H]1C	-	-	-	.	.	.	.
Cc1ccc(S(=O)(=O)Nc2ccc3c(c2)C(=O)N([C@@H](C)CO)C[C@H](C)[C@H](CN(C)S(=O)(=O)c2ccccc2)OCCCC[C@H](C)O3)cc1	-	-	111	106	-	-	-
COc1ccccc1C(=O)Nc1ccc2c(c1)OC[C@@H](C)N(CC1CC1)C[C@@H](C)[C@H](OC)CN(C)C2=O	.	.	-	.	.	.	.
CC(C)COC(=O)N(C)C[C@@H]1OCc2cnnn2CCCC(=O)N([C@H](C)CO)C[C@H]1C	-	-	101.4!	-	-	-	-
C[C@H](CO)N1C[C@H](C)[C@H](CN(C)S(=O)(=O)c2cccs2)Oc2ncc(C#Cc3ccc(C(F)(F)F)cc3)cc2C1=O	-	.	-	.	.	.	.
C[C@H]1CN([C@@H](C)CO)C(=O)c2cc(NS(=O)(=O)c3ccc(Cl)cc3)ccc2O[C@H]1CN(C)Cc1ccc(C(F)(F)F)cc1	-	-	129.4	109.3	-	-	103.2
C[C@@H]1CN([C@@H](C)CO)C(=O)Cc2cc(NC(=O)Nc3ccc4c(c3)OCO4)ccc2O[C@H]1CN(C)Cc1ccncc1	-	-	.	.	.	.	.
N#C[C@H]1[C@@H](c2ccc(C#Cc3ccc(F)cc3)cc2)[C@H](CO)N1C(=O)C1CC1	-	-	-	.	.	.	.
CN1CCCCN2[C@H](CO)[C@@H](c3ccc(/C=C/c4ccccc4)cc3)[C@H]2C1	-	-	-	.	.	.	.
COc1ccc2c3c([nH]c2c1)[C@@H](CO)N(C(=O)Nc1ccc(F)cc1)CC31CN(C(=O)Cc2ccccc2)C1	-	-	.	.	.	.	.
COc1ccc(CN(C)C[C@@H]2OCCCC[C@@H](C)Oc3ccc(NC(=O)Nc4ccc(C(F)(F)F)cc4)cc3C(=O)N([C@H](C)CO)C[C@@H]2C)cc1	-	-	?	97.2	108.1	-	29.0
C[C@@H]1CN([C@H](C)CO)C(=O)Cc2cc(NS(=O)(=O)c3ccc(F)cc3)ccc2O[C@@H]1CN(C)Cc1ccccc1	-	-	-	.	.	.	.
Cc1ccc(S(=O)(=O)N(C)C[C@@H]2Oc3ncc(-c4cccc(C(F)(F)F)c4)cc3C(=O)N([C@H](C)CO)C[C@@H]2C)cc1	-	-	126	106	-	48	43
C[C@@H]1CN([C@@H](C)CO)C(=O)Cc2cc(NC(=O)CCN3CCOCC3)ccc2O[C@H]1CN(C)C(=O)NC1CCCCC1	-	-	-	.	.	.	.
CCCN(C)C[C@@H]1OCCCC[C@H](C)Oc2ccc(NC(=O)C3CCCCC3)cc2C(=O)N([C@@H](C)CO)C[C@@H]1C	-82.8	-	111.5	95.7	-	-	-
Cc1ccc(S(=O)(=O)N(C)C[C@@H]2Oc3cc(Br)ccc3S(=O)(=O)N([C@@H](C)CO)C[C@H]2C)cc1	-	-	.	.	.	.	.
COc1ccc(S(=O)(=O)N(C)C[C@@H]2OCc3cnnn3CCCC(=O)N([C@H](C)CO)C[C@H]2C)cc1	-	-	-	.	.	.	.
O=C(C[C@@H]1CC[C@@H]2[C@H](COC[C@@H](O)CN2S(=O)(=O)c2ccccc2)O1)Nc1ccc(-c2ccccc2)cc1	-	.	103.7	117.0	-	-	-
COc1ccc(CN(C)C[C@@H]2OCCCC[C@H](C)Oc3ccc(NC(=O)C4CCCCC4)cc3C(=O)N([C@@H](C)CO)C[C@@H]2C)cc1	-	.	-	.	.	.	.
C[C@@H]1CN([C@H](C)CO)C(=O)Cc2cc(NC(=O)CCC(F)(F)F)ccc2O[C@H]1CN(C)C(=O)Nc1ccc2c(c1)OCO2	-	-	-	.	.	.	.
CN(C[C@H]1N[C@@H](CO)[C@H]1c1ccc(C2=CCCCC2)cc1)S(C)(=O)=O	-	-	-	.	.	.	.
COc1ccc(S(=O)(=O)Nc2ccc3c(c2)C(=O)N([C@@H](C)CO)C[C@@H](C)[C@@H](CN(C)C(=O)Cc2ccccc2)OCCCC[C@@H](C)O3)cc1	-	-	-	.	.	.	.
